Mtb FBA inh – Mtb FBA enzyme inhibitors, primary screen, biochemical, fluorescence, strain H37Rv; purified M. tuberculosis FBA, fluorescence read-out; AID 588726, 2011; inhibition, % at 1 µM; Fructose-bisphosphate aldolase (Mycobacterium tuberculosis (strain ATCC 25618 / H37Rv)), …; hit rate 2.3% among 360,000; in the data active = inhibition above about 27%;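 also: 0% = vehicle and 100% = reference inhibitor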
Target sequence (P9WQA3 whole entry, looked up): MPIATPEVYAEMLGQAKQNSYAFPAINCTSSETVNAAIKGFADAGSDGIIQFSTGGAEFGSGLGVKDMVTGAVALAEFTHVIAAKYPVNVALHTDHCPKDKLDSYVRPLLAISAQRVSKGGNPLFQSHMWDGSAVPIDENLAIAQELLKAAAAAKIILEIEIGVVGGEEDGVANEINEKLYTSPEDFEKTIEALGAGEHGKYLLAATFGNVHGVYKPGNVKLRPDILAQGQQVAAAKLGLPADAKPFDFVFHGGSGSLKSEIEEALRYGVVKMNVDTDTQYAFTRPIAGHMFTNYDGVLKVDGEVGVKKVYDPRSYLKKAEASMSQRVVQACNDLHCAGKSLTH
PrPC TRFRET – inhibitors of human cell surface prion protein PrPC, primary screen, cell-based, TR-FRET; TR-FRET read-out; inhibition, % at 13.8 µM; hit rate 0.43% among 370,000; Major prion protein (Homo sapiens), P04156; in the data active = inhibition above about 24%; also: 0% = median of the test wells and 100% = reference compound wells
GDH-TPI counter – GDH-TPI coupling enzyme inhibitors, primary screen, artefact control for M. tuberculosis FBA inhibitor project, biochemical, absorbance, full deck; hit rate 1.2% among 360,000; inhibition, % at 4.8 µM; GDH-TPI coupled enzyme counterscreen, NADH absorbance; in the data active = inhibition above about 30%;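 also: 0% = DMSO wells and 100% = wells lacking the enzyme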
Vc quorum ag-1 – inducers of Vibrio cholerae quorum light production without autoinducers, primary screen, BH1578 luxS cqsA deficient, single point; V. cholerae BH1578 lux reporter, luminescence, 6 h; activation, % at 18.7 µM; hit rate 0.16% among 350,000; in the data active = activation mostly above about 9.7%, no sharp cut-off
SARS 3CLpro inh – SARS-CoV 3CLpro protease inhibitors, primary screen, biochemical, quenched FRET | recombinant SARS-CoV 3CLpro, quenched FRET peptide cleavage | hit rate 0.14% among 290,000 | inhibition, % at 6 µM | Replicase polyprotein 1ab (Severe acute respiratory syndrome coronavirus), P0C6X7 | AID 1706, 2009; in the data active = inhibition above about 12%
Vc quorum ag-2 – V. cholerae lux activation without autoinducers – BH1578 luxS cqsA deficient, cherry-pick, plate reader, dose response. activation, % at 50 µM. 620 tested, under 10 active. V. cholerae BH1578 lux reporter, luminescence, 6 h. shares compounds with Vc quorum ag-1. AID 602243, 2012; call rule not given here
HeLa tox – HeLa cell cytotoxicity, dose response, cytotoxicity control, 24 h, dry powder. shares compounds with Vc quorum ag-1. activity change, negative = cytotoxicity, % at 35 µM. 25 tested, under 10 active. HeLa viability, CellTiter-Glo ATP luminescence. AID 624140, 2012;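 active = signal drop with fitted half-maximal concentration at or below twice the highest valid dose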
The depositor's hits bear a star; i = inactive; x = not tested or not shown; + = active, no number. Rows were chosen to be rich in hits. Some 3.9% of all compounds tested hit in one or more screens of this group.

SMILES | Mtb FBA inh | PrPC TRFRET | GDH-TPI counter | Vc quorum ag-1 | SARS 3CLpro inh | Vc quorum ag-2 | others
Cc1cc(Nc2ccccc2)nc(-c2ccccc2O)n1 | -2.2 | 4.6 | 14.2 | i | 5.4 | x
COc1ccc(CNCc2ccc3ccccc3c2)c(OC)c1 | 0.5 | -5.8 | -0.4 | i | 0.5 | x
CCOC(=O)c1nnc2cc(C)nn2c1C | 0.4 | -1.7 | 0.8 | -0.6 | 0.1 | x
Cc1cccc(C(=O)NCC(c2cccs2)N2CCOCC2)c1 (stereo unspecified) | 0.5 | 3.8 | 4.2 | 14.3 | x | 0.2
CCc1ccc(C(=O)Nc2nnnn2CC)cc1 | x | x | x | x | x | x | HeLa tox=-5.1
Cc1ccc2cc(C(c3nnnn3C3CCCC3)N3CCN(c4ccc(F)cc4)CC3)c(=O)[nH]c2c1 (stereo unspecified) | -0.8 | -6.9 | 5.1 | 14.3 | 5.7 | 0.0
COc1ccc(C2C(C(N)=O)=C(C)Nc3nc(CCCO)nn32)cc1OC (stereo unspecified) | 3.1 | x | -2.5 | -0.9 | -3.1 | x
O=C(NCCN1CCOCC1)c1cccc(NS(=O)(=O)c2ccc(Br)cc2)c1 | 10.8 | 2.6 | 0.0 | 23.2* | x | 13.9
c1ccc(-c2nc3ccccc3[nH]2)nc1 | 5.5 | -2.7 | 0.4 | 1.1 | -4.8 | x
C=CCn1c(SCC(=O)N2CCC(C)CC2)nc2c([nH]c3ccccc32)c1=O | -0.2 | 4.4 | 0.0 | -0.3 | x | x
CC(=O)c1ccc(Nc2nc(CN)cs2)cc1 | 1.1 | -1.1 | 21.4 | 0.4 | x | x
CN(C)S(=O)(=O)c1cccc(NC(=O)c2cc3c(=O)n4ccccc4nc3s2)c1 | 4.5 | -0.9 | 9.6 | -0.5 | -6.3 | x
c1ccc2oc(-c3[nH]ncc3CN(Cc3ccncc3)CC3CCCO3)cc2c1 (stereo unspecified) | 0.3 | 2.4 | -7.1 | -0.1 | -2.9 | x
COc1cc(C(=O)Nc2ccc(NC(=O)C(C)C)nc2)cc(OC)c1OC | 3.6 | 0.8 | 0.0 | 6.7* | x | 0.1
CCc1nn2c(NCCCO)cc(C)nc2c1-c1ccc(F)cc1 | -1.0 | -2.8 | -0.8 | -0.3 | 3.8 | x
CNC(=O)c1cc2cc(OC)ccc2n1CCN(Cc1ccccc1)Cc1ccccc1 | 0.7 | -2.5 | 0.8 | 25.0* | 8.3 | 0.4
O=C(CNC(=O)c1ccccc1F)N/N=C/c1ccc2c(c1)OCO2 | 1.6 | -2.3 | 6.7 | -0.4 | -10.5 | x
O=C(NC1CC1)c1cc(=S)[nH]c2ccccc12 | -0.2 | -4.8 | 8.6 | -3.8 | x | x
Cc1cc(=O)[nH]c(CN2CCC(c3ccccc3)CC2)n1 | -3.4 | 7.8 | -1.9 | x | 3.6 | 0.9
C=CCN1C(=O)NC(=O)/C(=C/c2c(CCN(C)C(=O)c3ccccc3)cc3c(c2OC)OCO3)C1=O | -1.4 | 1.0 | -5.9 | 0.0 | 3.8 | x
CC(C)OC(=O)c1ccc2ccc(-c3ccccc3)nc2c1 | -2.4 | -3.5 | x | x | x | x
CCS(=O)(=O)Nc1ccc(C(=O)OC)cc1 | -1.2 | 4.8 | -10.7 | 16.7* | 2.5 | 0.4
COCCn1c(N)c(N(Cc2ccccc2)C(=O)C(C)Oc2ccc(Br)cc2)c(=O)[nH]c1=O (stereo unspecified) | 8.0 | 0.8 | 4.9 | -0.5 | x | x
COc1ccc(S(=O)(=O)N2CCCCC2)cc1NC(=O)c1ccc(OC)c(OC)c1 | -2.5 | 4.7 | 4.9 | 14.3 | x | 0.2
CCCCCc1c(C)nc(N2CCc3ccccc3C2)[nH]c1=O | 0.0 | 7.6 | -6.7 | 25.0* | 2.8 | 15.3
SMILES | Mtb FBA inh | PrPC TRFRET | GDH-TPI counter | Vc quorum ag-1 | SARS 3CLpro inh | Vc quorum ag-2 | others
Cc1cccc(NC(=O)CS(=O)(=O)c2cn(C)c3ccccc23)c1C | -3.8 | 0.1 | 5.2 | 16.7* | 4.9 | 0.3
COc1ccc(S(=O)(=O)Nc2cccc(S(=O)(=O)N3CCCC3)c2)cc1OC | 2.9 | -2.0 | 4.2 | 14.3 | x | -100.0
COc1ccc(/C=C/C(=O)Nc2ccccc2)cc1OC | -2.7 | -8.0 | 8.2 | i | 4.3 | x
Cc1nc(CN2CCC(c3ccccc3)CC2)cc(=O)[nH]1 | 0.8 | -6.0 | 8.2 | -0.2 | 4.1 | x
CCOC(=O)NN1C(=O)c2ccccc2NC1c1ccc(N(C)C)cc1 (stereo unspecified) | 9.6 | -3.0 | 16.7 | -0.2 | -0.8 | x
CN(Cc1cn[nH]c1-c1cc2ccccc2o1)CC1CCOCC1 | 0.4 | -12.1 | 12.2 | 25.1* | 3.3 | 0.7
CN(C)c1nc(N)ncc1-c1ccc(Oc2ccccc2)cc1 | 3.1 | 2.5 | -2.0 | 53.0* | -1.8 | 6.8
CC(C)/C=N/Nc1nc2c(c(=O)n(C)c(=O)n2C)n1C | -0.9 | -4.5 | 8.7 | i | 6.8 | x
CCCCN(C(=O)CCCc1nc2ccccc2s1)c1c(N)n(CC(C)C)c(=O)[nH]c1=O | 4.8 | 2.2 | 13.6 | -5.9 | x | x
CCN(CC)c1ccc(S(=O)(=O)N2CCOCC2)cc1NC(=O)CSc1nncs1 | -2.4 | x | 5.7 | -1.4 | x | x
COc1ccc(-c2ccc(CCC(=O)O)n2CC(=O)Nc2ccccc2C)cc1 | 7.0 | 0.3 | -2.5 | 2.3 | 3.0 | x
COC(=O)C(C)N(c1ccc(C)cc1)S(=O)(=O)c1c(C)[nH]c(=O)[nH]c1=O (stereo unspecified) | -0.8 | 1.1 | 6.4 | 110.7* | 3.8 | 0.2
c1ccc(N2CCN(c3nc4ccccc4n4cnnc34)CC2)cc1 | -0.9 | 3.1 | 23.5 | -0.2 | -0.7 | x
O=CN/N=C/c1c(O)ccc2ccccc12 | 3.1 | -6.2 | 22.1 | 0.3 | -2.2 | x
CCCc1cc(=O)[nH]c(Nc2ccc(N3CCCCC3)cc2)n1 | 0.6 | 2.8 | 1.3 | + | -1.3 | i
CCN(CC)c1ccc(C(NC(C)=O)NC(C)=O)cc1 | -2.4 | -3.3 | 1.7 | -0.3 | 0.2 | x
Cc1ccc(C2(c3ccc(C)cc3)CC2C(=O)Nc2ccc([N+](=O)[O-])cc2O)cc1 (stereo unspecified) | -5.8 | 4.7 | 4.9 | -0.4 | 2.6 | x
COc1ccc(CCN(C)C(=O)c2cc(S(=O)(=O)N3CCCCCC3)ccc2OC)cc1OC | 0.1 | 9.9 | 1.4 | 19.3 | x | -0.1
CCC(C)Sc1ccc([C@H]2N[C@@](C)(C(=O)OC)[C@H]3C(=O)N(C)C(=O)[C@@H]23)cc1 (stereo partly specified) | 1.6 | -1.6 | 5.9 | 0.0 | x | x
CCn1cc(C(=O)NCc2ccc(C)o2)c2cc(OC)c(OC)cc2c1=O | 0.3 | 2.5 | 6.7 | i | -1.5 | x
N#CCC(=O)N/N=C/c1ccc(Cl)cc1 | -0.6 | 0.9 | 1.2 | i | 2.7 | x
CC1(NC(=O)C23CC4CC(CC(C4)C2)C3)CCS(=O)(=O)C1 (stereo unspecified) | 1.3 | -4.1 | -10.1 | 16.7* | 0.1 | 0.0

Compound activity from PubChem.
